In PubChem BioAssay (EPA / NIEHS) one finds AC50 and outcome data, which are given here for four compounds.

Activity calls are given as the source filed them. Rule for the calls: active = hit-call score of the fitted dose curve at least 0.9, where 1 is the maximum; inactive = score below 0.9.

Common to all, as to details: mRNA level, 48 h; actives raise or lower the signal
Read-out in experiment [1]: Cytochrome P450 7A1 (Homo sapiens) (UniProt P22680)
Kind of experiment: LTEA_HepaRG_CYP7A1: Life Technologies and Expression Analysis (LTEA) Assay for Cytochrome P450 7A1 (CYP7A1) using HepaRG (AID 2283496). In a few lines: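 HepaRG, 48 h exposure, 8-pt half-log series from 100 uM, 0.5% DMSO vehicle, duplicates. Readout: TaqMan qRT-PCR mRNA vs three housekeeping genes; bidirectional curve fit against DMSO baseline.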

Read-out in experiment [2]: Glutathione S-Transferase (GSTA2), GSTA2 (gene 2939)
Description: LTEA_HepaRG_GSTA2: Life Technologies and Expression Analysis (LTEA) Assay for Glutathione S-Transferase (GSTA2) using HepaRG (AID 2283497). In short, it runs like this: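 GSTA2 transcript levels came from Fluidigm TaqMan qRT-PCR normalized to three housekeeping genes, fitted in both directions against DMSO. HepaRG cultures received chemicals for 48 h in serum-free induction medium (0.5% DMSO), 8 half-log concentrations up to 100 uM, duplicate.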

Read-out in experiment [3]: Glutamate-cysteine ligase catalytic (GCLC), GCLC (gene 2729)
Kind of experiment: LTEA_HepaRG_GCLC: Life Technologies and Expression Analysis (LTEA) Assay for Glutamate-cysteine ligase catalytic (GCLC) using HepaRG (AID 2283498). In a few lines:
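Expression by TaqMan qRT-PCR, normalized to three housekeeping genes (ACTB, GAPDH, POLR2A), with up- or down-regulation fitted against DMSO. HepaRG cells dosed in duplicate for 48 h with 8 half-log concentrations up to 100 uM, vehicle 0.5% DMSO.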

Read-out in experiment [4]: growth arrest and DNA damage 45 (GADD45G), GADD45G (gene 10912)
Description: LTEA_HepaRG_GADD45G: Life Technologies and Expression Analysis (LTEA) Assay for growth arrest and DNA damage 45 (GADD45G) using HepaRG (AID 2283499). In short, it runs like this: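 GADD45G transcript level by qRT-PCR (housekeeping-normalized: ACTB, GAPDH, POLR2A) after 48 h chemical treatment of a single HepaRG lot in serum-free induction medium; eight-point half-log series up to 100 uM in 0.5% DMSO, duplicates, up- or down-regulation scored.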

Read-out in experiment [5]: Glutamate-cysteine ligase regulatory (GCLM), GCLM (gene 2730)
Kind of experiment: LTEA_HepaRG_GCLM: Life Technologies and Expression Analysis (LTEA) Assay for Glutamate-cysteine ligase regulatory (GCLM) using HepaRG (AID 2283500). In short, it runs like this:
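GCLM expression quantified by qRT-PCR, normalized to three housekeeping genes, after 48 h chemical treatment of HepaRG cells in duplicate at 8 concentrations (top 100 uM, half-log steps, 0.5% DMSO). Changes fitted both directions against vehicle.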

Read-out in experiment [6]: Heat shock 70 kDa protein 1 (HSPA1A), gene 3303
Description: LTEA_HepaRG_HSPA1A: Life Technologies and Expression Analysis (LTEA) Assay for Heat shock 70 kDa protein 1 (HSPA1A) using HepaRG (AID 2283502). In a few lines: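 HSPA1A expression measured by qRT-PCR with ACTB/GAPDH/POLR2A normalization; curves fitted in both directions relative to DMSO vehicle. Exposure: 48 h in HepaRG cells, duplicate 8-point half-log series from 100 uM, 0.5% DMSO, serum-free induction medium.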

Read-out in experiment [7]: Hypoxia-inducible factor 1-alpha (Homo sapiens) (UniProt Q16665)
Description: LTEA_HepaRG_HIF1A: Life Technologies and Expression Analysis (LTEA) Assay for Hypoxia-inducible factor 1 (HIF1A) Trancription factor using HepaRG (AID 2283503). In short, it runs like this:
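HIF1A transcript level read by qRT-PCR (ACTB, GAPDH, POLR2A normalization) after 48 h chemical exposure of HepaRG cultures. Eight half-log concentrations, top 100 uM, 0.5% DMSO vehicle, duplicates; bidirectional curve fit against DMSO baseline.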

Read-out in experiment [8]: 3-Hydroxy-3-Methylglutaryl-CoA Synthase 2 (HMGCS2), HMGCS2 (gene 3158)
Description: LTEA_HepaRG_HMGCS2: Life Technologies and Expression Analysis (LTEA) Assay for 3-Hydroxy-3-Methylglutaryl-CoA Synthase 2 (HMGCS2) using HepaRG (AID 2283504). In a few lines: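 Readout is HMGCS2 transcript by qRT-PCR, housekeeping-normalised (ACTB/GAPDH/POLR2A) and fitted bidirectionally against 0.5% DMSO. Differentiated HepaRG cells received chemicals 48 h, duplicate wells, eight half-log concentrations topping at 100 uM.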

Read-out in experiment [9]: Insulin Like Growth Factor 1 (IGF1), IGF1 (gene 3479)
Description: LTEA_HepaRG_IGF1: Life Technologies and Expression Analysis (LTEA) Assay for Insulin Like Growth Factor 1 (IGF1) using HepaRG (AID 2283506). In a few lines: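 Expression measured by TaqMan qRT-PCR on a Fluidigm array, with three housekeeping genes for normalisation, after 48 h treatment of HepaRG cells. Top concentration 100 uM with half-log steps, 0.5% DMSO vehicle, bidirectional fit.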

Read-out in experiment [10]: Intercellular Adhesion Molecule 1 (ICAM1), ICAM1 (gene 3383)
Description: LTEA_HepaRG_ICAM1: Life Technologies and Expression Analysis (LTEA) Assay for Intercellular Adhesion Molecule 1 (ICAM1) using HepaRG (AID 2283507). In a few lines:
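ICAM1 transcript levels measured by qRT-PCR, normalized to three housekeeping genes (ACTB, GAPDH, POLR2A), after 48 h chemical exposure of HepaRG cells. Duplicate eight-point half-log series from 100 uM in 0.5% DMSO; gain or loss fitted against vehicle.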

Read-out in experiment [11]: Insulin-like growth factor-binding protein 1 (IGFBP1), IGFBP1 (gene 3484)
Kind of experiment: LTEA_HepaRG_IGFBP1: Life Technologies and Expression Analysis (LTEA) Assay for Insulin-like growth factor-binding protein 1 (IGFBP1) using HepaRG (AID 2283508). In short, it runs like this: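 Read-out is qRT-PCR transcript level normalized to three housekeeping genes, fitted in both directions against 0.5% DMSO. Differentiated HepaRG cells received eight half-log concentrations (top 100 uM) in duplicate for 48 h in serum-free induction medium.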

Read-out in experiment [12]: Interleukin 6 Receptor (IL6R), IL6R (gene 3570)
Description: LTEA_HepaRG_IL6R: Life Technologies and Expression Analysis (LTEA) Assay for Interleukin 6 Receptor (IL6R) using HepaRG (AID 2283510). In short, it runs like this: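 IL6R transcript level by qRT-PCR after 48 h chemical exposure (8-point, half-log, max 100 uM, 0.5% DMSO vehicle) of HepaRG cells in serum-free induction medium. Normalized to three housekeeping genes; curves fitted in both directions relative to DMSO.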

Read-out in experiment [13]: Potassium channel subfamily K member 1 (KCNK1), KCNK1 (gene 3775)
Description: LTEA_HepaRG_KCNK1: Life Technologies and Expression Analysis (LTEA) Assay for Potassium channel subfamily K member 1 (KCNK1) using HepaRG (AID 2283511). In short, it runs like this: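 KCNK1 transcript measured by TaqMan qRT-PCR against three housekeeping genes, after HepaRG cells were treated 48 h with eight half-log concentrations (top 100 uM, 0.5% DMSO). Curves fitted bidirectionally relative to vehicle.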

Read-out in experiment [14]: Keratin 19 (KRT19), KRT19 (gene 3880)
Description: LTEA_HepaRG_KRT19: Life Technologies and Expression Analysis (LTEA) Assay for Keratin 19 (KRT19) using HepaRG (AID 2283512). In a few lines: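 KRT19 transcript measured by TaqMan qRT-PCR, referenced to three housekeeping genes, after HepaRG cells received test chemicals for 48 h. Eight half-log concentrations, top 100 uM, 0.5% DMSO vehicle; increases and decreases both fitted.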

Read-out in experiment [15]: JUN Transcription Factor, JUN (gene 3725)
Description: LTEA_HepaRG_JUN: Life Technologies and Expression Analysis (LTEA) Assay for JUN Transcription Factor using HepaRG (AID 2283513). In short, it runs like this: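 mRNA measured by TaqMan qRT-PCR after 48 h chemical exposure of HepaRG cultures; normalization to three housekeeping genes. Duplicate eight-point half-log curves from 100 uM in 0.5% DMSO; gain or loss fitted against DMSO baseline.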

Read-out in experiment [16]: Lipase C (LIPC), LIPC (gene 3990)
Kind of experiment: LTEA_HepaRG_LIPC: Life Technologies and Expression Analysis (LTEA) Assay for Lipase C (LIPC) using HepaRG (AID 2283514). In short, it runs like this:
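LIPC expression was quantified by qRT-PCR against three housekeeping genes (ACTB, GAPDH, POLR2A). Differentiated human HepaRG cells received eight half-log doses (top 100 uM, 0.5% DMSO) in duplicate for 48 h; fitting bidirectional relative to DMSO.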

Read-out in experiment [17]: Lipoprotein lipase (LPL), LPL (gene 4023)
Kind of experiment: LTEA_HepaRG_LPL: Life Technologies and Expression Analysis (LTEA) Assay for Lipoprotein lipase (LPL) using HepaRG (AID 2283515). In a few lines:
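LPL transcript levels quantified by TaqMan qRT-PCR against three housekeeping genes after 48 h chemical treatment of HepaRG cells. Eight-point half-log series from 100 uM in 0.5% DMSO, tested in duplicate; bidirectional fitting versus vehicle.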

Read-out in the next experiment: HGF (gene 3082)
Description: LTEA_HepaRG_HGF: Life Technologies and Expression Analysis (LTEA) Assay for Hepatocyte Growth Facto (HGF) using HepaRG (AID 2283505). In a few lines:
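HGF transcript was quantified by TaqMan qRT-PCR against three housekeeping genes after 48 h treatment of HepaRG cells. Exposure ran in duplicate over eight half-log steps topping at 100 uM in 0.5% DMSO vehicle.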

Read-out in experiment [18]: Interleukin 6 (IL6), IL6 (gene 3569)
Kind of experiment: LTEA_HepaRG_IL6: Life Technologies and Expression Analysis (LTEA) Assay for Interleukin 6 (IL6) using HepaRG (AID 2283509). In short, it runs like this: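 Transcript levels, normalized to three housekeeping genes, were quantified by qRT-PCR after 48 h chemical treatment of HepaRG cells. Eight-point half-log series from 100 uM in 0.5% DMSO, duplicates. Fitted both directions against DMSO baseline.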

Read-out in experiment [19]: Glutathione S-transferase M3 (GSTM3), GSTM3 (gene 2947)
Kind of experiment: LTEA_HepaRG_GSTM3: Life Technologies and Expression Analysis (LTEA) Assay for Glutathione S-transferase M3 (GSTM3) using HepaRG (AID 2283501). In short, it runs like this: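 GSTM3 transcript levels came from Fluidigm TaqMan qRT-PCR normalized to three housekeeping genes, fitted in both directions against DMSO. HepaRG cultures received chemicals for 48 h in serum-free induction medium (0.5% DMSO), 8 half-log concentrations up to 100 uM, duplicate.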

Sequence of Hypoxia-inducible factor 1-alpha (Homo sapiens) (Q16665 whole entry, looked up): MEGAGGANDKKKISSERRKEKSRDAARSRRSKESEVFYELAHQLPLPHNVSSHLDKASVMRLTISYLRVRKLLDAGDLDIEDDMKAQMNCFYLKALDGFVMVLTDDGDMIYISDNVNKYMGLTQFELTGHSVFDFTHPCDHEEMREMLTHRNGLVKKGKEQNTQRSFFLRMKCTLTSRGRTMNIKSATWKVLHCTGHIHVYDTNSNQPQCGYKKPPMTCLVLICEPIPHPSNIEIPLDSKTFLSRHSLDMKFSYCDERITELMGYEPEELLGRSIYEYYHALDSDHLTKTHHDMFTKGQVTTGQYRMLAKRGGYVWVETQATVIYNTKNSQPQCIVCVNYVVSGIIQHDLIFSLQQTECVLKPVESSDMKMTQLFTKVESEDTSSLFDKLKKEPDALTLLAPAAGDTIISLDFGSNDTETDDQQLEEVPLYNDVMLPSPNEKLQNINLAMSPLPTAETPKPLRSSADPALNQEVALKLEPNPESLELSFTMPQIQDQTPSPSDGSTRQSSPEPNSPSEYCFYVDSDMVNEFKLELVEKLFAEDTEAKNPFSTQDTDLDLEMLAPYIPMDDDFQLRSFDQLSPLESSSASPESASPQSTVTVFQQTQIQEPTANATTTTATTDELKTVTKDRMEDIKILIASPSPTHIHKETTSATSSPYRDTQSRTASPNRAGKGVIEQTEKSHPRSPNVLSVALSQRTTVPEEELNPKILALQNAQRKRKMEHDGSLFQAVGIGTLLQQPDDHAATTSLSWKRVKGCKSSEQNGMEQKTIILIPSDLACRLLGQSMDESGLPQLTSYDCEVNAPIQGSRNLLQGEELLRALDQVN

One may read the AC50 as the concentration at which the activity in the assay is half-maximal. For `O=C1CN(N=Cc2ccc([N+](=O)[O-])o2)C(=O)N1`, the AC50 in experiment [1] was 22.2 µM (active); in experiment [2], 81.8 µM (active); in [4], 71.6 µM (active); in [5], 72.5 µM (active); in [8], 72 µM (active); in experiment [9], 50 µM (active). For the same compound, the AC50 in experiment [11] is 33.4 µM (active); in experiment [14], 88.7 µM (active); in experiment [17], 91.3 µM (active). The outcome in experiment [3], in [6], in experiment [7], in [10], in experiment [12] and in experiment [13] was inactive. Also, the result in experiment [15] and in [16] was inactive.

On to `NC(N)=O`, for which the outcome in [1], in experiment [2], in experiment [3], in experiment [4], in experiment [5] and in experiment [6] was inactive. Further, the outcome (in [7]; in experiment [8]; in the experiment with HGF (gene 3082); in experiment [9]; in [10]; in experiment [11]) was inactive. Moreover, the result in [12], in experiment [13], in experiment [14], in experiment [15], in experiment [16] and in experiment [17] was inactive.

For `COCc1nnc(-c2ccc[n+]([O-])c2)n1-c1c(Cl)c(Cl)cc2[nH]c(=O)c(=O)[nH]c12`, the outcome in experiment [1], in experiment [2], in experiment [3], in experiment [4], in experiment [5] and in experiment [6] was inactive. The outcome (in experiment [7]; in experiment [8]; with HGF (gene 3082); in experiment [9]; in [10]; in experiment [11]) was inactive. For the same compound, the compound was classed as inactive in experiment [18], in experiment [12], in experiment [13], in experiment [14], in experiment [15] and in experiment [16]. The result in experiment [17] was inactive.

As to `CCn1nc(C)c2c1C(=O)NCC(c1ccc(O)cc1)=N2`, the outcome in experiment [1], in experiment [2], in experiment [3], in experiment [4], in experiment [5] and in experiment [19] was inactive. Moreover, the call (in experiment [6]; in [7]; in [8]; with HGF (gene 3082); in experiment [9]; in [10]) was inactive. For the same compound, the call in experiment [11], in experiment [18], in [12], in [13], in [15] and in experiment [16] was inactive. Also, the outcome in experiment [17] was inactive. Besides, the AC50 in [14] was 1.84 µM (active).
